Measurements taken from PubChem BioAssay (Tox21).
Records with an inconclusive call do not appear. Activity calls are given as the source filed them. Unless noted, the call rests on the fitted dose curve.

Tests used:
[1] = Nuclear factor erythroid 2-related factor 2/antioxidant responsive element (Nrf2/ARE) small molecule agonists: qHTS cell viability counter screen in human keratinocytes (AID 1919968; active means well fitted curve in the direction sought with a large enough effect in the repeat runs; an effect the other way counts as inactive or inconclusive; further: nearly all actives have a fitted effect of over 55% in size; further: potency means the concentration at half of the fitted maximal effect)
Outline: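 Measured as CellTiter-Fluor fluorescence, this readout tracks cytotoxicity in the same wells as the ARE-luciferase screen. HaCaT reporter cells (1,500/well) received compounds after a 5 h pre-incubation and were exposed for 23 h.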

[2] = Nuclear factor erythroid 2-related factor 2/antioxidant responsive element (Nrf2/ARE) small molecule agonists: luciferase reporter gene qHTS assay in human keratinocytes (AID 1919969); further: nearly all actives have a fitted effect of over 35% in size; further: potency means the concentration at half of the fitted maximal effect
[3] = target: Gonadotropin-releasing hormone receptor (Homo sapiens) (UniProt P30968); assay: Human gonadotropin-releasing hormone receptor (GnRHR) small molecule agonists, calcium flux assay in GnRHR-HEK293 cells (AID 1920063); further: nearly all actives have a fitted effect of over 35% in size
Gonadotropin-releasing hormone receptor (Homo sapiens), sequence (P30968 whole entry, looked up): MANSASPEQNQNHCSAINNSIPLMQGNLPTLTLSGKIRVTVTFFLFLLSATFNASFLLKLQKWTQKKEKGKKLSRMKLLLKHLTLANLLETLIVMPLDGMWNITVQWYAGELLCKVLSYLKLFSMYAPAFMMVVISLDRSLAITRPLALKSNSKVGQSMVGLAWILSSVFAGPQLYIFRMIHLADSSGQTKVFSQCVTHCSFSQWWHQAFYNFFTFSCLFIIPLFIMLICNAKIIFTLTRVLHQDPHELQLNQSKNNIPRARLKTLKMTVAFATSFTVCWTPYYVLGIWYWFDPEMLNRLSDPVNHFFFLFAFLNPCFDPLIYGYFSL
Outline: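 Fluorescence kinetics (480 nm excitation, 540 nm emission; 3 min, 1 s steps) report calcium mobilisation in human GnRHR-HEK293 cells in agonist mode. Dye incubation: 1 h, 37 C.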

[4] = target: KiSS-1 receptor (Homo sapiens) (UniProt Q969F8); assay: Human kisspeptin (KISS1R) small molecule agonists, calcium flux assay in KISS1R-HEK293 cells (AID 1920064; active means well fitted curve in the direction sought with a large enough effect in the repeat runs; an effect the other way counts as inactive or inconclusive)
KiSS-1 receptor (Homo sapiens), sequence (Q969F8 whole entry, looked up): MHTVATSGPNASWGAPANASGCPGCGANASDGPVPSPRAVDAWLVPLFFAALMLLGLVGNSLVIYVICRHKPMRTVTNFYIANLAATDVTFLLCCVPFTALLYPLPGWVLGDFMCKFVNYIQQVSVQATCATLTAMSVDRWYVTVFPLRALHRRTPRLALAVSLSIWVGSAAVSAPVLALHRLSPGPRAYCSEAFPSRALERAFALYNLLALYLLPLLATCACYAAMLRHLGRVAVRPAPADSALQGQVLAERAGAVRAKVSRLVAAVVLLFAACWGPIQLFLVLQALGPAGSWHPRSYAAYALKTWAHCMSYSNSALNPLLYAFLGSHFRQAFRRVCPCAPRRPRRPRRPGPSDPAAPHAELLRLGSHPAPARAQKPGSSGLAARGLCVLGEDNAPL
Outline: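 Measures KISS1R agonism through calcium-sensitive dye fluorescence in stably transfected HEK293 cells, read for 3 min after pin-tool compound delivery; 15-point titrations in triplicate.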

[5] = G protein-coupled receptor (GPCR) small molecule agonists, calcium flux assay: HEK293 wild type cell line counter screen (AID 1920065)
Outline: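 Readout: fluorescence at 480 nm excitation/540 nm emission, sampled at 1 s intervals for 3 min. Cells had been cultured 18 h, then dye-loaded 1 h at 37 C before compound or ATP addition.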

[6] = p53 small molecule agonists, cell-based qHTS assay with human liver microsomes: qHTS cell viability counter screen (AID 1963579); further: nearly all actives have a fitted effect of over 45% in size; further: potency means the concentration at half of the fitted maximal effect
Outline: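 Viability of p53RE-bla cells is measured as CellTiter-Glo luminescence following a 16 h, 37 C incubation with compound, liver microsomes from human donors and NADPH.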

[7] = p53 small molecule agonists, cell-based qHTS assay with rat liver microsomes: qHTS cell viability counter screen (AID 1963580); further: nearly all actives have a fitted effect of over 45% in size; further: potency means the concentration at half of the fitted maximal effect
Outline: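 p53RE-bla HCT-116 cells were exposed 16 h at 37 C to compounds with rat liver microsomes (0.5 mg/mL) and NADPH (0.5 mg/mL). Viability was measured in the same wells as ATP content by CellTiter-Glo luminescence.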

[8] = p53 small molecule agonists, cell-based qHTS assay: qHTS cell viability counter screen (AID 1963581); further: nearly all actives have a fitted effect of over 45% in size; further: potency means the concentration at half of the fitted maximal effect
Outline: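 In the same plates used for the p53 bla reporter, HCT-116 cells given compounds for 16 h at 37 C received CellTiter-Glo; luminescence was recorded 30 min later at room temperature.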

[9] = target: 5-hydroxytryptamine receptor 2A (Homo sapiens) (UniProt P28223); assay: 5-hydroxytryptamine receptor 2A (HTR2A) small molecule antagonists, cell-based qHTS assay (AID 1963586); further: nearly all actives have a fitted effect of over 45% in size
5-hydroxytryptamine receptor 2A (Homo sapiens), sequence (P28223 whole entry, looked up): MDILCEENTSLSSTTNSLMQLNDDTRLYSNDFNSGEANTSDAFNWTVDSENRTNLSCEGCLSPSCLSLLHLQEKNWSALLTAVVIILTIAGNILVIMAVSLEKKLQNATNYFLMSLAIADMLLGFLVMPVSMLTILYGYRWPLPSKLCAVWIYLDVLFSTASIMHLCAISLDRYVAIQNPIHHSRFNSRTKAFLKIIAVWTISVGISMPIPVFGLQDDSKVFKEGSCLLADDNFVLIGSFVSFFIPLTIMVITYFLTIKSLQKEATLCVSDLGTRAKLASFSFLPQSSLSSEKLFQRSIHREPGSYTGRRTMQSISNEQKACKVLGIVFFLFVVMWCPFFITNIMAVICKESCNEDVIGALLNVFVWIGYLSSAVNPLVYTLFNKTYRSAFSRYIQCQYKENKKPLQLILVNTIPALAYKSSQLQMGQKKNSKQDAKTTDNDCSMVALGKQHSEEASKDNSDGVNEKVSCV
Outline: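 Antagonist-mode intracellular calcium assay: DOI (4 nM) added after 5 min compound pre-incubation at room temperature to dye-loaded HTR2A-CHO cells. Fluorescence followed for 3 min, sampled every second.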

[10] = target: 5-hydroxytryptamine receptor 2A (Homo sapiens) (UniProt P28223); assay: 5-hydroxytryptamine receptor 2A (HTR2A) small molecule agonists, cell-based qHTS assay (AID 1963587); further: nearly all actives have a fitted effect of over 30% in size
Outline: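 CHO cells stably expressing human HTR2A, plated 18 h, loaded with calcium dye 1 h at 37 C. Agonist mode: compounds added and intracellular calcium fluorescence recorded kinetically for 2 min at 1 sec intervals.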

[11] = target: Muscarinic acetylcholine receptor M1 (Homo sapiens) (UniProt P11229); assay: Cholinergic receptor muscarinic 1 (CHRM1) small molecule antagonists, cell-based qHTS assay (AID 1963588); further: nearly all actives have a fitted effect of over 40% in size
Muscarinic acetylcholine receptor M1 (Homo sapiens), sequence (P11229 whole entry, looked up): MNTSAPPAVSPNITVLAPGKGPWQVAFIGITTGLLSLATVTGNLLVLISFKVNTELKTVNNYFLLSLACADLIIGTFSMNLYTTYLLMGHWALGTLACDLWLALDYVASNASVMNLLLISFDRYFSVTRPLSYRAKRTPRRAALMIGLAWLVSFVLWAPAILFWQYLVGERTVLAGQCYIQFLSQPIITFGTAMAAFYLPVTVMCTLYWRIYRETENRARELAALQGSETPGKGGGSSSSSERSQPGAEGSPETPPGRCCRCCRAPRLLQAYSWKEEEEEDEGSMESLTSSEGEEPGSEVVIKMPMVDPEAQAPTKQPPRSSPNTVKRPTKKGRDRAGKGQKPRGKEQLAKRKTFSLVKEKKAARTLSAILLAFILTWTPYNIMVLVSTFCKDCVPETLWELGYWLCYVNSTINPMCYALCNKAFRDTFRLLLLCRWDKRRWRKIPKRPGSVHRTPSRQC
Outline: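 CHRM1-CHO calcium-flux assay, antagonist mode. Cells were seeded 18 h, dye-loaded 1 h at 37 C and given compound for 5 min at RT, then acetylcholine was added at 50nM. FDSS fluorescence was read 3 min; 15 concentrations, three runs.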

[12] = target: Muscarinic acetylcholine receptor M1 (Homo sapiens) (UniProt P11229); assay: Cholinergic receptor muscarinic 1 (CHRM1) small molecule agonists, cell-based qHTS assay (AID 1963589); further: nearly all actives have a fitted effect of over 35% in size
Outline: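 Each compound was tested at 15 concentrations across three independent runs on dye-loaded CHO cells stably expressing human CHRM1, reading intracellular calcium fluorescence kinetically at 1 sec intervals.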

[13] = cAMP Responsive Elements (CRE) small molecule agonists, cell-based qHTS assay (AID 1963590)
Outline: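 Cell line: CRE-bla HEK 293T; medium DMEM/10% dialyzed FBS/0.1 mM NEAA/1 mM pyruvate/25 mM HEPES; 3 h compound exposure; beta-lactamase FRET readout after 2 h substrate loading at RT.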

[14] = target: Beta-2 adrenergic receptor (Homo sapiens) (UniProt P07550); assay: Adrenergic beta2 receptor (ADRB2) small molecule agonists, cell-based qHTS assay (AID 1963593);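 further: CHO cells stably overexpressing human ADRB2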
Beta-2 adrenergic receptor (Homo sapiens), sequence (P07550 whole entry, looked up): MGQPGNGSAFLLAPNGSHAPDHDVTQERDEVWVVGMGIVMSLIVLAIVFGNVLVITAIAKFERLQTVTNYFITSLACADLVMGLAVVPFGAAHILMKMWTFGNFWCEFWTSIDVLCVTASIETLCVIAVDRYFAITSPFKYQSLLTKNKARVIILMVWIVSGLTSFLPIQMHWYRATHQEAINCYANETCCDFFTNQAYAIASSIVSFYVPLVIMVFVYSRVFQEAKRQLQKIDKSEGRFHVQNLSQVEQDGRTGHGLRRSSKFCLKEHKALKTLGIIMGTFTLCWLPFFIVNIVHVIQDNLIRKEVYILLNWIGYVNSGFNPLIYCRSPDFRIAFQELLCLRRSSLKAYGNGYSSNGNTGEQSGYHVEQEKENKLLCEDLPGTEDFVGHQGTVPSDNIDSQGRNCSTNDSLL
Outline: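 CHO cells stably over-expressing ADRB2 were plated overnight at 37C, then dosed with compounds plus a stimulation mix containing 100uM IBMX and 25uM Ro-20-1724 for 0.5hr at room temperature. cAMP was measured by HTRF competition, 1hr.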

[15] = target: D(2) dopamine receptor (Homo sapiens) (UniProt P14416); assay: Dopamine D2 receptor (DRD2) small molecule agonists, cell-based qHTS assay (AID 1963594); further: nearly all actives have a fitted effect of over 35% in size
D(2) dopamine receptor (Homo sapiens), sequence (P14416 whole entry, looked up): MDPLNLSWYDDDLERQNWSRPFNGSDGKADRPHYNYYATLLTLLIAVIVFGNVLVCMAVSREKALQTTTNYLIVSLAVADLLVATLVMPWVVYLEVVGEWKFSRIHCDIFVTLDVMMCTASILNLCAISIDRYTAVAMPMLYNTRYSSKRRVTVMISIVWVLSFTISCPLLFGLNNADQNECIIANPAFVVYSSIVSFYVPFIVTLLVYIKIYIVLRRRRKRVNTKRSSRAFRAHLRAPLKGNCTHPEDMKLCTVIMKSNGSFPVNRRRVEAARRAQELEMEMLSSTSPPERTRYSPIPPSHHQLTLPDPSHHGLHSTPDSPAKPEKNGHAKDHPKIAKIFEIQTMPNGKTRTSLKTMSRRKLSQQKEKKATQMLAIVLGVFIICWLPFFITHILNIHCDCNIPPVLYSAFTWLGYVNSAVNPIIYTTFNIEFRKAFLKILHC
Outline: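 HEK293 cells stably expressing human DRD2, pre-treated with PDE inhibitor Ro20-1724 (0.1 mM final) and compound 10 min at room temperature, then stimulated with NKH477 (200nM […]) for 30 min. cAMP read by HTRF (665/620 nm).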

[16] = target: D(2) dopamine receptor (Homo sapiens) (UniProt P14416); assay: Dopamine D2 receptor (DRD2) small molecule antagonists, cell-based qHTS assay (AID 1963595; active means well fitted inhibition curve with a large enough effect in the signal ratio in the repeat runs, with a control signal flat; the % refers to the signal ratio)
Outline: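 DRD2-HEK293; 0.1 mM Ro20-1724; cpd 10 min RT; NKH477 200 nM + quinpirole 12 nM, 30 min RT; HTRF cAMP (cAMP-d2/anti-cAMP cryptate), 665/620 nm ratio after 1 h.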

[17] = cAMP Responsive Elements (CRE) small molecule antagonists, cell-based qHTS assay (AID 1963591; active means well fitted inhibition curve with a large enough effect in the signal ratio in the repeat runs, not every such curve was filed as active; the % refers to the signal ratio)
Outline: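 Inhibition of NKH477-driven (0.25 uM final) CRE-beta-lactamase signal in HEK293T cells, 3 h compound exposure at 37 °C, detected by FRET substrate fluorescence.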

[18] = target: Beta-2 adrenergic receptor (Homo sapiens) (UniProt P07550); assay: Adrenergic beta2 receptor (ADRB2) small molecule antagonists, cell-based qHTS assay (AID 1963592); further: series mostly up to about 92 µM; nearly all actives have a fitted effect of over 50% in size
Outline: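 Cells (CHO, stable ADRB2 overexpression) incubated 18-20hr at 37C; compounds added from DMSO; agonist mix (1nM isoproterenol, 100uM IBMX, 25uM Ro-20-1724) added; 0.5hr RT; d2-cAMP and anti-cAMP-cryptate added; 1hr RT; 665/615 nm read.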
On the % scale 0 is the no-effect control and ±100 the full control effect.

COc1cc2c(cc1OC)[C@@H]1CC(=O)[C@@H](CC(C)C)CN1CC2
inactive: Potency [1] | Potency [2] | Potency [3] | Potency [4] | Potency [5] | Potency [6] | Potency [7] | Potency [8] | Potency [9] | Potency [10] | Potency [11] | Potency [12] | Potency [13] | Potency [14] | Potency [15] | Potency [16]

BrCCOc1ccccc1
inactive: Potency [1] | Potency [2] | Potency [3] | Potency [4] | Potency [5] | Potency [6] | Potency [7] | Potency [8] | Potency [9] | Potency [10] | Potency [11] | Potency [12] | Potency [17] | Potency [18] | Potency [16]

SCCOCCOCCS
inactive: Potency [1] | Potency [2] | Potency [3] | Potency [4] | Potency [5] | Potency [6] | Potency [7] | Potency [8] | Potency [9] | Potency [10] | Potency [11] | Potency [12] | Potency [13] | Potency [18] | Potency [15] | Potency [16]

CCN(Cc1cccc(S(=O)(=O)O)c1)c1ccc(C(=C2C=CC(=[N+](CC)Cc3cccc(S(=O)(=O)O)c3)C=C2)c2ccc(O)cc2S(=O)(=O)[O-])cc1
inactive: Potency [2] | Potency [3] | Potency [4] | Potency [5] | Potency [9] | Potency [10] | Potency [11] | Potency [12] | Potency [17]
active: Potency [1] 33.1 µM | Potency [6] 24.8 µM | Potency [7] 24.8 µM | Potency [8] 11.1 µM

C=CCOCC(O)CS(=O)(=O)O (configuration not stated)
active: Potency [2] 0.196 µM
inactive: Potency [1] | Potency [3] | Potency [4] | Potency [5] | Potency [6] | Potency [7] | Potency [8] | Potency [9] | Potency [10] | Potency [11] | Potency [12] | Potency [13] | Potency [17] | Potency [18] | Potency [16]

CC1=CC=C(C(C)C)CC1
inactive: Potency [1] | Potency [2] | Potency [3] | Potency [4] | Potency [5] | Potency [6] | Potency [7] | Potency [8] | Potency [9] | Potency [10] | Potency [11] | Potency [12] | Potency [13] | Potency [18] | Potency [14] | Potency [16]

Brc1cc(Br)c(Oc2cc(Br)c(Br)cc2Br)cc1Br
inactive: Potency [1] | Potency [2] | Potency [3] | Potency [4] | Potency [5] | Potency [6] | Potency [7] | Potency [8] | Potency [9] | Potency [10] | Potency [11] | Potency [12] | Potency [13] | Potency [17] | Potency [15] | Potency [16]

NC(=O)c1cc[n+](CC2=C(C(=O)[O-])N3C(=O)[C@@H](NC(=O)Cc4cccs4)[C@H]3SC2)cc1
inactive: Potency [1] | Potency [2] | Potency [3] | Potency [4] | Potency [5] | Potency [6] | Potency [7] | Potency [8] | Potency [9] | Potency [10] | Potency [11] | Potency [12] | Potency [13] | Potency [17] | Potency [18] | Potency [16]

O=C(O)/C=C(\CC(=O)O)C(=O)O
inactive: Potency [1] | Potency [2] | Potency [3] | Potency [4] | Potency [5] | Potency [6] | Potency [7] | Potency [8] | Potency [9] | Potency [10] | Potency [11] | Potency [12] | Potency [17] | Potency [18] | Potency [15] | Potency [16]

Oc1ccc2c(c1)Cc1ccccc1-2
inactive: Potency [1] | Potency [2] | Potency [3] | Potency [4] | Potency [5] | Potency [6] | Potency [7] | Potency [8] | Potency [9] | Potency [10] | Potency [11] | Potency [12] | Potency [13] | Potency [17] | Potency [18] | Potency [15] | Potency [16]

COC1CCC=CO1 (configuration not stated)
inactive: Potency [1] | Potency [2] | Potency [3] | Potency [4] | Potency [5] | Potency [6] | Potency [7] | Potency [8] | Potency [9] | Potency [10] | Potency [11] | Potency [12] | Potency [13] | Potency [17] | Potency [18] | Potency [16]

O=C(O)C(c1ccc(Cl)cc1)c1ccc(Cl)cc1
inactive: Potency [1] | Potency [2] | Potency [3] | Potency [4] | Potency [5] | Potency [6] | Potency [7] | Potency [8] | Potency [9] | Potency [10] | Potency [11] | Potency [12] | Potency [17] | Potency [18] | Potency [15] | Potency [16]

CCCC(=O)O[C@]1(C(=O)COC(=O)CC)CC[C@H]2[C@@H]3CCC4=CC(=O)CC[C@]4(C)[C@H]3[C@@H](O)C[C@@]21C
inactive: activity change, negative = cytotoxicity [1] -1.05% [at 19 µM] | activity, positive = activation [2] -4.28% [at 19 µM] | activity change [3] 1.71% [at 11.8 µM, hits give high values] | activation [4] -0.661% [at 15.8 µM] | activation [5] -0.97% [at 11.8 µM] | activity change, negative = cytotoxicity [6] 0.226% [at 13.5 µM] | activity change, negative = cytotoxicity [7] 1.95% [at 13.5 µM] | activity change, negative = cytotoxicity [8] -11% [at 13.5 µM] | activity, negative = inhibition [9] -43.5% [at 12.7 µM] | activation [10] 1.9% [at 15.9 µM] | activity, negative = inhibition [11] 0.329% [at 12.6 µM] | activation [12] 5.7% [at 15.8 µM] | activity change, negative = inhibition [17] 0.328% [at 18.9 µM] | activity change, negative = inhibition [18] 0.289% [at 19 µM] | activation [15] 3.82% [at 19 µM] | activity change, negative = inhibition [16] -0.509% [at 18.9 µM]

CC(C)(C)c1cc(CCC(=O)OCC(COC(=O)CCc2cc(C(C)(C)C)c(O)c(C(C)(C)C)c2)(COC(=O)CCc2cc(C(C)(C)C)c(O)c(C(C)(C)C)c2)COC(=O)CCc2cc(C(C)(C)C)c(O)c(C(C)(C)C)c2)cc(C(C)(C)C)c1O
inactive: Potency [1] | Potency [2] | Potency [3] | Potency [4] | Potency [5] | Potency [6] | Potency [7] | Potency [8] | Potency [9] | Potency [10] | Potency [11] | Potency [12] | Potency [13] | Potency [18] | Potency [16]

Cc1c(C)c2c(c(C)c1OC(=O)c1cccnc1)CC[C@@](C)(CCC[C@H](C)CCC[C@H](C)CCCC(C)C)O2
inactive: Potency [1] | Potency [2] | Potency [3] | Potency [4] | Potency [5] | Potency [6] | Potency [7] | Potency [8] | Potency [9] | Potency [10] | Potency [11] | Potency [12] | Potency [13] | Potency [17] | Potency [14] | Potency [15] | Potency [16]
